# The panel holds about 79,000 compounds, 15% with a hit somewhere; the sample as a whole holds those more often. Unmarked numbers belong to inactive results. Active and inactive are the calls of the source. Rule as the data show it: active = growth inhibition above about 70%; inactive = the rest.
# Experiments:
# [1] = NCI Yeast Anticancer Drug Screen. Data for the rad52 strain (AID 147);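 also: 0% = growth of vehicle-treated control cultures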; conditions: S. cerevisiae rad52 mutant growth inhibition, stronger effect = higher value
# How it was run: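 Growth of repair-deficient yeast cells was compared between compound-treated and vehicle-treated cultures to give percent inhibition.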
# [2] = NCI Yeast Anticancer Drug Screen. Data for the wt1 strain (AID 149);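 also: 0% = growth of vehicle-treated wt1 cultures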; conditions: S. cerevisiae wt1 strain (SPY 50644) growth inhibition, stronger effect = higher value
# How it was run: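 Compounds are added to wt1 yeast cultures. Growth is then measured. Inhibition is expressed relative to vehicle-treated controls.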
# [3] = NCI Yeast Anticancer Drug Screen. Data for the rad50EPP+ strain (AID 151);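 also: 0% = growth of vehicle-treated control cultures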; conditions: S. cerevisiae rad50 mutant strain, stronger effect = higher value
# How it was run: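 Measured: growth inhibition of rad50EPP+ yeast. Reference: vehicle-treated controls. Screen uses strains with defined genetic alterations in DNA damage repair or cell cycle control.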
# [4] = NCI Yeast Anticancer Drug Screen. Data for the mgt1 strain (AID 153); conditions: S. cerevisiae mgt1 mutant growth inhibition, stronger effect = higher value
# How it was run: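 Compounds were applied to mgt1 mutant yeast, and growth was then compared against vehicle-treated control cultures to give percent inhibition.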
# [5] = NCI Yeast Anticancer Drug Screen. Data for the rad50 strain (AID 155);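 also: 0% = growth of vehicle-only cultures of the same strain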; conditions: S. cerevisiae rad50 strain growth inhibition, stronger effect = higher value
# How it was run: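 Inhibition values express reduced yeast growth in compound-treated cultures relative to vehicle-treated controls.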
# [6] = NCI Yeast Anticancer Drug Screen. Data for the mec2-1 strain (AID 157); conditions: S. cerevisiae mec2-1 strain, stronger effect = higher value
# How it was run: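 Compounds were applied to mec2-1 yeast cells. Their growth was then compared with that of vehicle-treated cultures to give growth inhibition.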
# [7] = NCI Yeast Anticancer Drug Screen. Data for the rad14 strain (AID 159);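 also: 0% = growth of vehicle-treated control cultures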; conditions: S. cerevisiae rad14 strain growth inhibition, stronger effect = higher value
# How it was run: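 A mutant yeast strain defective in DNA damage repair is treated with compound; inhibition of its growth is scored against untreated, vehicle-exposed cultures.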
# [8] = NCI Yeast Anticancer Drug Screen. Data for the sgs1 mgt1 strain (AID 161);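 also: 0% = growth of cultures given vehicle only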; conditions: S. cerevisiae sgs1 mgt1 strain, stronger effect = higher value
# How it was run: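 Growth of a repair-deficient yeast mutant was monitored after compound treatment and expressed as inhibition relative to vehicle-treated cultures.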
# [9] = NCI Yeast Anticancer Drug Screen. Data for the CLN2oe strain (AID 163);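 also: 0% = growth of vehicle-only control cultures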; conditions: S. cerevisiae CLN2oe strain, stronger effect = higher value
# How it was run: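 Cells of an engineered yeast line with disturbed cell-cycle regulation are treated with compound. Inhibition of growth is then calculated relative to the vehicle-treated reference.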
# [10] = NCI Yeast Anticancer Drug Screen. Data for the cln2 rad14 strain (AID 165);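 also: 0% = growth equal to vehicle treated cultures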; conditions: S. cerevisiae cln2 rad14 strain, stronger effect = higher value
# How it was run: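 Strain: cln2 rad14 yeast, altered in cell cycle control and DNA damage repair. Read-out: growth inhibition vs vehicle.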
# [11] = NCI Yeast Anticancer Drug Screen. Data for the bub3 strain (AID 167); conditions: S. cerevisiae bub3 mutant strain, stronger effect = higher value
# How it was run: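 Steps: expose the mutant yeast strain to compound; grow alongside vehicle-treated cultures; measure growth; express inhibition against the vehicle cultures.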
# [12] = NCI Yeast Anticancer Drug Screen. Data for the wt2 strain (AID 169);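 also: 0% = growth of vehicle-treated yeast cultures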; conditions: S. cerevisiae wt2 strain growth inhibition, stronger effect = higher value
# How it was run: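 Growth of compound-treated yeast is measured and expressed as inhibition relative to vehicle-only controls.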
# [13] = NCI Yeast Anticancer Drug Screen. Data for the mlh1 strain (AID 171);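 also: 0% = growth of vehicle-treated control cultures of the same strain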; conditions: S. cerevisiae mlh1 strain growth inhibition, stronger effect = higher value
# How it was run: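 Test agents were incubated with yeast bearing a defined DNA damage repair or cell cycle control alteration; values are growth inhibition normalised to vehicle-treated cultures.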
# [14] = NCI Yeast Anticancer Drug Screen. Data for the sgs1 strain (AID 173);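 also: 0% = growth of vehicle-only control cultures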; conditions: S. cerevisiae sgs1 mutant, stronger effect = higher value
# How it was run: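 Strain with an altered DNA repair or cell cycle pathway exposed to compound. Growth then measured. Value = inhibition versus vehicle control.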
# [15] = NCI Yeast Anticancer Drug Screen. Data for the mlh1 rad18 strain (AID 175); conditions: S. cerevisiae mlh1 rad18 strain growth inhibition, stronger effect = higher value
# How it was run: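 A repair-deficient yeast strain is exposed to test compound, and growth is scored relative to vehicle-treated controls.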
# [16] = NCI Yeast Anticancer Drug Screen. Data for the rad18 strain (AID 177); conditions: S. cerevisiae rad18 mutant growth inhibition, stronger effect = higher value
# How it was run: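 DNA-repair-defective yeast; compound treatment; growth inhibition scored against vehicle.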
# [17] = at 5.0 µM (retest, dose inferred, filed as 0.5)
# [18] = at 50.0 µM (retest, dose inferred, filed as 5.0)
smiles,measurement,setting,value
Cc1ccc(S(=O)(=O)N/N=C/C(Br)=C(/Br)C(=O)O)cc1,growth inhibition,[1]; at 1.2 µM,31%
same,growth inhibition,[1]; at 3.7 µM,59%
same,growth inhibition,[1]; at 11.0 µM,86% (active)
same,growth inhibition,[1]; at 33.0 µM,95% (active)
same,growth inhibition,[1]; at 100.0 µM,89% (active)
same,growth inhibition,[2]; at 1.2 µM,29%
same,growth inhibition,[2]; at 3.7 µM,28%
same,growth inhibition,[2]; at 11.0 µM,43%
same,growth inhibition,[2]; at 33.0 µM,91% (active)
same,growth inhibition,[2]; at 100.0 µM,41%
same,growth inhibition,[3]; at 1.2 µM,28%
same,growth inhibition,[3]; at 3.7 µM,46%
same,growth inhibition,[3]; at 11.0 µM,80% (active)
same,growth inhibition,[3]; at 33.0 µM,96% (active)
same,growth inhibition,[3]; at 100.0 µM,82% (active)
same,growth inhibition,[4]; at 1.2 µM,35%
same,growth inhibition,[4]; at 3.7 µM,48%
same,growth inhibition,[4]; at 11.0 µM,79% (active)
same,growth inhibition,[4]; at 33.0 µM,98% (active)
same,growth inhibition,[4]; at 100.0 µM,89% (active)
same,growth inhibition,[5]; at 1.2 µM,41%
same,growth inhibition,[5]; at 3.7 µM,61%
same,growth inhibition,[5]; [17],38%
same,growth inhibition,[5]; at 11.0 µM,86% (active)
same,growth inhibition,[5]; at 33.0 µM,97% (active)
same,growth inhibition,[5]; [18],79% (active)
same,growth inhibition,[5]; at 50.0 µM,57.8%
same,growth inhibition,[5]; at 100.0 µM,95% (active)
same,growth inhibition,[6]; at 1.2 µM,20%
same,growth inhibition,[6]; at 3.7 µM,35%
same,growth inhibition,[6]; [17],-11%
same,growth inhibition,[6]; at 11.0 µM,57%
same,growth inhibition,[6]; at 33.0 µM,96% (active)
same,growth inhibition,[6]; [18],10%
same,growth inhibition,[6]; at 50.0 µM,43.8%
same,growth inhibition,[6]; at 100.0 µM,70% (active)
same,growth inhibition,[7]; at 1.2 µM,14%
same,growth inhibition,[7]; at 3.7 µM,28%
same,growth inhibition,[7]; at 11.0 µM,50%
same,growth inhibition,[7]; at 33.0 µM,97% (active)
same,growth inhibition,[7]; at 100.0 µM,95% (active)
same,growth inhibition,[8]; [17],1%
same,growth inhibition,[8]; [18],43%
same,growth inhibition,[8]; at 50.0 µM,62.8%
same,growth inhibition,[9]; at 1.2 µM,3%
same,growth inhibition,[9]; at 3.7 µM,8%
same,growth inhibition,[9]; at 11.0 µM,21%
same,growth inhibition,[9]; at 33.0 µM,54%
same,growth inhibition,[9]; at 100.0 µM,43%
same,growth inhibition,[10]; [17],24%
same,growth inhibition,[10]; [18],42%
same,growth inhibition,[10]; at 50.0 µM,25.2%
same,growth inhibition,[11]; at 1.2 µM,-5%
same,growth inhibition,[11]; at 3.7 µM,1%
same,growth inhibition,[11]; [17],-27%
same,growth inhibition,[11]; at 11.0 µM,49%
same,growth inhibition,[11]; at 33.0 µM,93% (active)
same,growth inhibition,[11]; [18],37%
same,growth inhibition,[11]; at 50.0 µM,64.2%
same,growth inhibition,[11]; at 100.0 µM,82% (active)
same,growth inhibition,[12]; at 1.2 µM,-3%
same,growth inhibition,[12]; at 3.7 µM,10%
same,growth inhibition,[12]; at 11.0 µM,48%
same,growth inhibition,[12]; at 33.0 µM,99% (active)
same,growth inhibition,[12]; at 100.0 µM,98% (active)
same,growth inhibition,[13]; at 1.2 µM,35%
same,growth inhibition,[13]; at 3.7 µM,48%
same,growth inhibition,[13]; at 11.0 µM,79% (active)
same,growth inhibition,[13]; at 33.0 µM,98% (active)
same,growth inhibition,[13]; at 100.0 µM,89% (active)
same,growth inhibition,[14]; at 1.2 µM,28%
same,growth inhibition,[14]; at 3.7 µM,38%
same,growth inhibition,[14]; at 11.0 µM,56%
same,growth inhibition,[14]; at 33.0 µM,95% (active)
same,growth inhibition,[14]; at 100.0 µM,77% (active)
same,growth inhibition,[15]; [17],25%
same,growth inhibition,[15]; [18],69%
same,growth inhibition,[15]; at 50.0 µM,91.9% (active)
same,growth inhibition,[16]; at 1.2 µM,24%
same,growth inhibition,[16]; at 3.7 µM,36%
same,growth inhibition,[16]; at 11.0 µM,64%
same,growth inhibition,[16]; at 33.0 µM,95% (active)
same,growth inhibition,[16]; at 100.0 µM,86% (active)
CCN(CC)CCNc1ccc2ncn3c4ccc(O)cc4c(=O)c1c23,growth inhibition,[1]; at 1.2 µM,9%
same,growth inhibition,[1]; at 3.7 µM,28%
same,growth inhibition,[1]; at 11.0 µM,56%
same,growth inhibition,[1]; at 33.0 µM,75% (active)
same,growth inhibition,[1]; at 100.0 µM,85% (active)
same,growth inhibition,[2]; at 1.2 µM,0%
same,growth inhibition,[2]; at 3.7 µM,-2%
same,growth inhibition,[2]; at 11.0 µM,-4%
same,growth inhibition,[2]; at 33.0 µM,-2%
same,growth inhibition,[2]; at 100.0 µM,1%
same,growth inhibition,[3]; at 1.2 µM,-1%
same,growth inhibition,[3]; at 3.7 µM,6%
same,growth inhibition,[3]; at 11.0 µM,13%
same,growth inhibition,[3]; at 33.0 µM,26%
same,growth inhibition,[3]; at 100.0 µM,39%
same,growth inhibition,[4]; at 1.2 µM,-3%
same,growth inhibition,[4]; at 3.7 µM,-6%
same,growth inhibition,[4]; at 11.0 µM,-1%
same,growth inhibition,[4]; at 33.0 µM,1%
same,growth inhibition,[4]; at 100.0 µM,1%
same,growth inhibition,[5]; at 1.2 µM,13%
same,growth inhibition,[5]; at 3.7 µM,32%
same,growth inhibition,[5]; [17],65%
same,growth inhibition,[5]; at 11.0 µM,65%
same,growth inhibition,[5]; at 33.0 µM,81% (active)
same,growth inhibition,[5]; [18],65%
same,growth inhibition,[5]; at 50.0 µM,-6.6%
same,growth inhibition,[5]; at 100.0 µM,87% (active)
same,growth inhibition,[6]; at 1.2 µM,-3%
same,growth inhibition,[6]; at 3.7 µM,-3%
same,growth inhibition,[6]; [17],18%
same,growth inhibition,[6]; at 11.0 µM,-2%
same,growth inhibition,[6]; at 33.0 µM,4%
same,growth inhibition,[6]; [18],18%
same,growth inhibition,[6]; at 50.0 µM,3.05%
same,growth inhibition,[6]; at 100.0 µM,22%
same,growth inhibition,[7]; at 1.2 µM,2%
same,growth inhibition,[7]; at 3.7 µM,-1%
same,growth inhibition,[7]; at 11.0 µM,3%
same,growth inhibition,[7]; at 33.0 µM,3%
same,growth inhibition,[7]; at 100.0 µM,6%
same,growth inhibition,[8]; [17],13%
same,growth inhibition,[8]; [18],13%
same,growth inhibition,[8]; at 50.0 µM,-33.6%
same,growth inhibition,[9]; at 1.2 µM,-4%
same,growth inhibition,[9]; at 3.7 µM,1%
same,growth inhibition,[9]; at 11.0 µM,0%
same,growth inhibition,[9]; at 33.0 µM,2%
same,growth inhibition,[9]; at 100.0 µM,-1%
same,growth inhibition,[10]; [17],18%
same,growth inhibition,[10]; [18],18%
same,growth inhibition,[10]; at 50.0 µM,19.9%
same,growth inhibition,[11]; at 1.2 µM,-7%
same,growth inhibition,[11]; at 3.7 µM,-9%
same,growth inhibition,[11]; [17],30%
same,growth inhibition,[11]; at 11.0 µM,3%
same,growth inhibition,[11]; at 33.0 µM,4%
same,growth inhibition,[11]; [18],30%
same,growth inhibition,[11]; at 50.0 µM,8.45%
same,growth inhibition,[11]; at 100.0 µM,-11%
same,growth inhibition,[12]; at 1.2 µM,-1%
same,growth inhibition,[12]; at 3.7 µM,1%
same,growth inhibition,[12]; at 11.0 µM,-3%
same,growth inhibition,[12]; at 33.0 µM,1%
same,growth inhibition,[12]; at 100.0 µM,-2%
same,growth inhibition,[13]; at 1.2 µM,-5%
same,growth inhibition,[13]; at 3.7 µM,-4%
same,growth inhibition,[13]; at 11.0 µM,-2%
same,growth inhibition,[13]; at 33.0 µM,-5%
same,growth inhibition,[13]; at 100.0 µM,10%
same,growth inhibition,[14]; at 1.2 µM,-4%
same,growth inhibition,[14]; at 3.7 µM,-6%
same,growth inhibition,[14]; at 11.0 µM,-6%
same,growth inhibition,[14]; at 33.0 µM,-4%
same,growth inhibition,[14]; at 100.0 µM,-1%
same,growth inhibition,[15]; [17],25%
same,growth inhibition,[15]; [18],25%
same,growth inhibition,[15]; at 50.0 µM,64.7%
same,growth inhibition,[16]; at 1.2 µM,0%
same,growth inhibition,[16]; at 3.7 µM,-4%
same,growth inhibition,[16]; at 11.0 µM,-11%
same,growth inhibition,[16]; at 33.0 µM,-8%
same,growth inhibition,[16]; at 100.0 µM,-14%
